# Test results as given in PubChem BioAssay.
# Calls of active or inactive are those of the source.
# Assays:
# [1] = test system: PRMT1 (protein arginine N-methyltransferase 1); test: small molecules binding arginine methyltransferase PRMT1 – biochemical, small-molecule microarray, 635 nm fluorescence, primary screen (AID 1088); conditions: higher = more signal;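 further: binding of Prmt1 protein to compounds spotted on small-molecule microarray slides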
# [2] = growth effects on S. cerevisiae YJM789 – YJM789 clinical isolate, OD600, 24 h, basal, primary screen (AID 1089); conditions: higher = more signal, called active from +8 up or from −8 down;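 further: growth of clinical yeast isolate S. cerevisiae YJM 789 seeded 1000 cells per well; test concentration not given here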
# [3] = S. pombe growth modifiers, basal conditions – strain 972, OD600, 24 h, no modulator, primary screen (AID 1090);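 further: basal condition with compound alone and no growth modifier present; test concentration not given here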; conditions: S. pombe 972 growth, higher = more signal, called active from +8 up or from −8 down
# [4] = budding yeast growth modifiers under rapamycin – strain BY4716, OD600, 96 h, primary screen (AID 1091); further: test concentration not given here; conditions: S. cerevisiae BY4716 + rapamycin, higher = more signal, called active from +8 up or from −8 down
# [5] = molecular target: Torsin-1A-interacting protein 2 (Homo sapiens) (UniProt Q8NFQ8); test: small molecules binding lysate-expressed LULL1 – cell lysate, human LULL1 lysate, 635/667 nm fluorescence, primary screen (AID 1092); conditions: small-molecule microarray, hLULL1 lysate binding, 635 nm fluorescence; higher = more signal;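 further: probe is lysate of COS7 cells overexpressing human LULL1; score merges per-feature 667 nm fluorescence with signal-to-noise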
# [6] = optical density change of DRC41 E. coli – strain DRC41, OD650, 24 h, E. coli filamentation project, primary screen (AID 1093);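 further: MC1000 strain lacking acrAB efflux and sulA so SOS filamentation is blocked; test concentration not given here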; conditions: E. coli DRC41 growth, higher = more signal, called active from +8 up or from −8 down
# [7] = probe aLefty2 binding to arrayed compounds – biochemical, biotinylated probe, 635/667 nm fluorescence, primary screen (AID 1094); conditions: small-molecule microarray, higher = more signal;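 further: score merges spot fluorescence near 667 nm with spot signal-to-noise ratio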
# [8] = test system: Noggin (protein binding on small-molecule microarray); test: small molecules binding Noggin protein – biochemical, 635/667 nm fluorescence, primary screen (AID 1095); conditions: 635 nm fluorescence, higher = more signal;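 further: score merges 667 nm feature fluorescence with signal to noise over triplicate slides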
# [9] = molecular target: Neurogenic locus notch homolog protein 3 (Homo sapiens) (UniProt Q9UM47); test: small molecules binding NOTCH3 protein – biochemical, 635/667 nm fluorescence, primary screen (AID 1096); conditions: small-molecule microarray, 635 nm fluorescence, higher = more signal
# [10] = probe aEGFR binding to arrayed compounds – biochemical, biotinylated probe, 635/667 nm fluorescence, primary screen (AID 1097); conditions: small-molecule microarray, higher = more signal;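 further: probe is a biotinylated anti-EGFR antibody binding compounds printed on slides; score combines fluorescence near 667 nm and signal to noise of each spot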
# [11] = test system: Plasmodium falciparum Sir2 (PF13_0152, Sir2A); test: Plasmodium falciparum Sir2A binding compounds – biochemical, small-molecule microarray, 635 nm fluorescence, primary screen (AID 1098); conditions: fluorescence 635 nm, higher = more signal;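 further: score merges spot fluorescence intensity with its signal-to-noise ratio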
# [12] = probe aDKK1 binding to arrayed compounds – biochemical, biotinylated probe, 635/667 nm fluorescence, primary screen (AID 1099); conditions: small-molecule microarray, higher = more signal;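 further: score merges 667nm spot fluorescence with signal to noise across triplicate slides; reference of the scale not given here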
# [13] = probe aCHRDL2 binding to arrayed compounds – biochemical, biotinylated probe, 635/667 nm fluorescence, primary screen (AID 1100); conditions: small-molecule microarray, higher = more signal
# [14] = change in splice reporter luminescence, either direction, cell-based, HEK293, spliceosome inhibition project, primary screen (AID 1101); conditions: HEK293 splicing luciferase reporter, 24 h, higher = more signal, called active from +8 up or from −8 down;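 further: HEK293 cells carrying a splicing-competent luciferase reporter gene; test concentration not given here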
# [15] = molecular target: Fibroblast growth factor 10 (Homo sapiens) (UniProt O15520); test: compounds binding fibroblast growth factor 10 – biochemical, small-molecule microarray, 635 nm fluorescence, primary screen (AID 1102); conditions: FGF10 binding, fluorescence 635 nm, higher = more signal
# [16] = test system: glycogen synthase kinase-3 (GSK3A per assay name; protocol says GSK3B); test: compounds binding glycogen synthase kinase-3 – biochemical, small-molecule microarray, 635 nm fluorescence, GSK3A, primary screen (AID 1103); conditions: fluorescence 635 nm, higher = more signal; further: the record names both GSK3A and GSK3B
# [17] = molecular target: Epidermal growth factor receptor (Homo sapiens) (UniProt P00533); test: compounds binding epidermal growth factor receptor – biochemical, small-molecule microarray, 635 nm fluorescence, primary screen (AID 1104); conditions: EGFR binding, higher = more signal;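 further: score merges 667 nm emission intensity with spot signal to noise over triplicate slides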
# [18] = molecular target: Follistatin-related protein 3 (Homo sapiens) (UniProt O95633); test: compounds binding follistatin-related protein 3 – biochemical, small-molecule microarray, 635 nm fluorescence, primary screen (AID 1105); conditions: FSTL3 binding, higher = more signal;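 further: score merges emission near 667 nm and signal to noise per printed spot across three slides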
# [19] = molecular target: Dickkopf-related protein 1 (Homo sapiens) (UniProt O94907); test: small molecules binding DKK1 protein – biochemical, small-molecule microarray, 635 nm fluorescence scan, primary screen (AID 1106); conditions: higher = more signal;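 further: score merges emission near 667 nm with signal to noise over three replicate slides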
# [20] = test system: Inhibin beta A chain (activin A); test: small molecules binding activin A – biochemical, small-molecule microarray, 635 nm fluorescence scan, primary screen (AID 1107); conditions: INHBA, higher = more signal;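 further: mouse activin A protein probed at 4.33 µg/mL on printed slides; score merges bound-protein fluorescence near 667 nm with spot signal-to-noise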
# Torsin-1A-interacting protein 2 (Homo sapiens), sequence (Q8NFQ8 whole entry, looked up): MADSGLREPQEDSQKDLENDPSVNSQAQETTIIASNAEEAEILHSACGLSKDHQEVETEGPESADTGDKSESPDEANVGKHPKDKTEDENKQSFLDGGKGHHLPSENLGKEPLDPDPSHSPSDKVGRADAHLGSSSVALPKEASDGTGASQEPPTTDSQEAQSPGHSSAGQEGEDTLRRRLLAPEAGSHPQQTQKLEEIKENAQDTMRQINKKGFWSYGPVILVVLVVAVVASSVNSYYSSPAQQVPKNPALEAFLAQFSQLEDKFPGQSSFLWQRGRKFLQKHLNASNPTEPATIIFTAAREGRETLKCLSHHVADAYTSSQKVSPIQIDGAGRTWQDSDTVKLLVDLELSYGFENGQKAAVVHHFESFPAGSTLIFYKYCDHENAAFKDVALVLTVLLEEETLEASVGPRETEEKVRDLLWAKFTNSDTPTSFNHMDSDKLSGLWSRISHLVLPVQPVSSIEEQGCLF
# Dickkopf-related protein 1 (Homo sapiens), sequence (O94907 whole entry, looked up): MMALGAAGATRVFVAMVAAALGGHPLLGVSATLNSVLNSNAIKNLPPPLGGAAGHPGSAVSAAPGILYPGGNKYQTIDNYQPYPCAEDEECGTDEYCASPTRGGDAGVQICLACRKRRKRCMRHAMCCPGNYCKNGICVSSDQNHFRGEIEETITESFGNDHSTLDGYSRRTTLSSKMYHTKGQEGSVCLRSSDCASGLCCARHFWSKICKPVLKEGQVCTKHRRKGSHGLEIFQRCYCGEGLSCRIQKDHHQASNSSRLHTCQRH
# Follistatin-related protein 3 (Homo sapiens), sequence (O95633 whole entry, looked up): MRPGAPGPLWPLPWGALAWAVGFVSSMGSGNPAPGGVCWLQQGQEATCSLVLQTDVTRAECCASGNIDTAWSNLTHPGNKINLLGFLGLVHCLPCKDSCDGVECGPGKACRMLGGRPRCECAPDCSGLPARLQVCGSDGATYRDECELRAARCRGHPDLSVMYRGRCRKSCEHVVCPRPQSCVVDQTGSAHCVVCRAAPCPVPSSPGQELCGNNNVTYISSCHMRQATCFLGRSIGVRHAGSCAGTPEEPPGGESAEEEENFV
# Fibroblast growth factor 10 (Homo sapiens), sequence (O15520 whole entry, looked up): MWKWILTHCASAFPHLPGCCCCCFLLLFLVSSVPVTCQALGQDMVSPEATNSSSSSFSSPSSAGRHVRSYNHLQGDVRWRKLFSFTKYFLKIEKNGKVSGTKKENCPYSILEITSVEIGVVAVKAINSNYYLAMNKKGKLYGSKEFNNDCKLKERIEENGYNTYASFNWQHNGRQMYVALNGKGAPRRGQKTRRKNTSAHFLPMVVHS
# Neurogenic locus notch homolog protein 3 (Homo sapiens), sequence (Q9UM47 whole entry, looked up): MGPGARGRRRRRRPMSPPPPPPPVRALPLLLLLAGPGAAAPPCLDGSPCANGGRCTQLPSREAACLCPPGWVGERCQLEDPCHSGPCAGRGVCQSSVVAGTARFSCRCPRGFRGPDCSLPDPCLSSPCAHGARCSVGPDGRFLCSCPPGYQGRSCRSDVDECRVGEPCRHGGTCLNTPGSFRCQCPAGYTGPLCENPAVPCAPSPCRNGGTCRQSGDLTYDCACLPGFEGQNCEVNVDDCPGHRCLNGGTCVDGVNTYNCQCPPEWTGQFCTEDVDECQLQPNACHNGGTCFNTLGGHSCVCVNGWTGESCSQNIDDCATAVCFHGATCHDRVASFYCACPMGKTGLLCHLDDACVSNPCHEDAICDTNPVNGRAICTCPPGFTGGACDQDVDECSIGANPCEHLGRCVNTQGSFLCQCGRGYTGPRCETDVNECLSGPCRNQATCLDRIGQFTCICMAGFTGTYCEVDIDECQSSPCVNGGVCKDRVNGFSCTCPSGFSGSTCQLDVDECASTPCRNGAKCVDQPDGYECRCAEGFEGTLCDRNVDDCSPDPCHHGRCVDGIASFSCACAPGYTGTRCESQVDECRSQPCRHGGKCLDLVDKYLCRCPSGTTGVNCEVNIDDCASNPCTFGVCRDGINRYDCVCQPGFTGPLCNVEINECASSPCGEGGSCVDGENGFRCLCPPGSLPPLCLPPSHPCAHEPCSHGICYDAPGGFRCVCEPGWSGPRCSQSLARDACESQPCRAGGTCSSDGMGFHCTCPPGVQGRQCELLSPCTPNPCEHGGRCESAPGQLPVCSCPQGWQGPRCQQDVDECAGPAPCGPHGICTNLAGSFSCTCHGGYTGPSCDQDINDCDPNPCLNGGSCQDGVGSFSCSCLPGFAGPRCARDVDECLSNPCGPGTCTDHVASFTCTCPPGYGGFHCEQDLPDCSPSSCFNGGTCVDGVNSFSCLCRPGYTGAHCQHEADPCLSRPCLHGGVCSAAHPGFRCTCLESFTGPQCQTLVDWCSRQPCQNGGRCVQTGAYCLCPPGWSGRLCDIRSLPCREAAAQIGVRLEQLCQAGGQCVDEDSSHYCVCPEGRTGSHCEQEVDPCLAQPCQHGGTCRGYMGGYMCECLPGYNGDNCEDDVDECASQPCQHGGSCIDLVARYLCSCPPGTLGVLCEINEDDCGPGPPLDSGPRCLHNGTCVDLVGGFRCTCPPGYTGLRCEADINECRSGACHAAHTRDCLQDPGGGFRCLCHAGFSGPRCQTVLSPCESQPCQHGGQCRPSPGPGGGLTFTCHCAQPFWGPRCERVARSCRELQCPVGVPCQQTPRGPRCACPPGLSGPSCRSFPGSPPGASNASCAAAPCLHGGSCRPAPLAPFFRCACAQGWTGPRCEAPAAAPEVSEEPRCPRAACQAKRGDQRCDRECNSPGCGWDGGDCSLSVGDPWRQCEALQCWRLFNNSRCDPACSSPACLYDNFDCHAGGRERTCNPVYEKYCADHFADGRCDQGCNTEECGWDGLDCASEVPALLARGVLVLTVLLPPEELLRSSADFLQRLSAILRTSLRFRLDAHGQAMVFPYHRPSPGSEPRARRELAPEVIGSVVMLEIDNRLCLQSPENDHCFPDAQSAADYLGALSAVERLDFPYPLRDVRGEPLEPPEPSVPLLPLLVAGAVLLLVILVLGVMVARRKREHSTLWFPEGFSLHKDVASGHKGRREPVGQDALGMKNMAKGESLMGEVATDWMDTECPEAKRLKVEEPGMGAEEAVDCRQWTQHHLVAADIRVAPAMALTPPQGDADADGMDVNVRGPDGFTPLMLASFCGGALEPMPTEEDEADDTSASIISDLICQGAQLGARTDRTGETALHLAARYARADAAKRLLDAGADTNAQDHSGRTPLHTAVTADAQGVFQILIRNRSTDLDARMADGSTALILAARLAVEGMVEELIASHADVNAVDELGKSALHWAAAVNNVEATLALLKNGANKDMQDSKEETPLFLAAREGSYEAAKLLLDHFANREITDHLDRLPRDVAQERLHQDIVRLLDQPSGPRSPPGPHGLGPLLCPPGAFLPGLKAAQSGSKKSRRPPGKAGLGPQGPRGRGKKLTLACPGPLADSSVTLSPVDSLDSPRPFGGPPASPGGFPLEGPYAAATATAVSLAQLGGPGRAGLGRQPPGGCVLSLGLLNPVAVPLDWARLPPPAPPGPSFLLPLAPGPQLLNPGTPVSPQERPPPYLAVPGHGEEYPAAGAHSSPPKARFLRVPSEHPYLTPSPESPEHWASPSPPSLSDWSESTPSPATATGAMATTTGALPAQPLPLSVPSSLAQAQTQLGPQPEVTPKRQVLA
# Epidermal growth factor receptor (Homo sapiens), sequence (P00533 whole entry, looked up): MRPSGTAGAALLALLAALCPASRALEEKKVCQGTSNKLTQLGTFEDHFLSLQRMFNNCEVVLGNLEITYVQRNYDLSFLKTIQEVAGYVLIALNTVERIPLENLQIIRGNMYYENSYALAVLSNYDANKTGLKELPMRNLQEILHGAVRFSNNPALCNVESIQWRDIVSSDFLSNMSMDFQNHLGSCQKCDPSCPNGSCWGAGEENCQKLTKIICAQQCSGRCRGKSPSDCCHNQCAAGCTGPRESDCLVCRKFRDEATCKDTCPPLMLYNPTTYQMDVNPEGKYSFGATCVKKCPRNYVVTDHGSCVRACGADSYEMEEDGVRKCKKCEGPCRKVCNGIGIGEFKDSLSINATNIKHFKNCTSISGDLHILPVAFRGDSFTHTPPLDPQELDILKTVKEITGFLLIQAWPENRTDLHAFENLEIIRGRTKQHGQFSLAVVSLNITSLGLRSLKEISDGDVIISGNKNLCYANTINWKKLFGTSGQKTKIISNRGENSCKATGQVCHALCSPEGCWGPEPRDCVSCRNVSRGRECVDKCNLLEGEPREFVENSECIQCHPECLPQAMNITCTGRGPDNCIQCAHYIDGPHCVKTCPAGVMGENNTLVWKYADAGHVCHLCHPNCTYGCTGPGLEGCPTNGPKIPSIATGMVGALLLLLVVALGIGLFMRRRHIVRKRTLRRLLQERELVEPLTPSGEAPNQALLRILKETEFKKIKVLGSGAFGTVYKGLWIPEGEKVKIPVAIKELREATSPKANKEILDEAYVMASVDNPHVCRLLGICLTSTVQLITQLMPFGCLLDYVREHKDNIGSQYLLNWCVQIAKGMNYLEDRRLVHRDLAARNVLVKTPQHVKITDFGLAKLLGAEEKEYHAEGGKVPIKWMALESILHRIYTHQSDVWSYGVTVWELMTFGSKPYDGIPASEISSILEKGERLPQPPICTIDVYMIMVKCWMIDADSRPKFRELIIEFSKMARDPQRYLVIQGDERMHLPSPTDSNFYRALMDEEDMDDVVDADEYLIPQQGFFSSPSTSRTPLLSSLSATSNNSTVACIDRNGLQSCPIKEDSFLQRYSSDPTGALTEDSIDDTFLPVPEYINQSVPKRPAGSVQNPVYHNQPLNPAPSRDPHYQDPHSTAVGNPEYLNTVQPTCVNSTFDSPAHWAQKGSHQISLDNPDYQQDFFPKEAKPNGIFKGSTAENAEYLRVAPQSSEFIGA
smiles,measurement,setting,value
COCCOC(=O)N1C(=O)[C@@]2(c3cc(C#CCC(C(=O)OC)C(=O)OC)ccc31)[C@H](C(=O)N1CCc3cc(OC)c(OC)cc3C1)[C@H]1C(=O)O[C@H](c3ccccc3)[C@H](c3ccccc3)N1[C@@H]2c1ccc(O)cc1,composite z-score,[1],1.54
same,z-score,[2],0.215 (inactive)
same,z-score,[3],0.233 (inactive)
same,z-score,[4],0.773 (inactive)
same,composite z-score,[5],1.99
same,z-score,[6],0.204 (inactive)
same,composite z-score,[7],0.0704
same,composite z-score,[8],1.19
same,composite z-score,[9],1.08
same,composite z-score,[10],0.135
same,composite z-score,[11],0.86
same,composite z-score,[12],0.148
same,composite z-score,[13],0.0085
same,z-score,[14],1.5 (inactive)
same,composite z-score,[15],1.24
same,composite z-score,[16],0.636
same,composite z-score,[17],0.868
same,composite z-score,[18],1.47
same,composite z-score,[19],1.62
same,composite z-score,[20],0.418
CN(C)C(=O)[C@]1(Cc2ccccc2CN=[N+]=[N-])N=C(c2ccc(OCCCO)cc2)O[C@@H]1c1ccccc1N=[N+]=[N-],composite z-score,[1],1.48
same,z-score,[2],-1.73 (inactive)
same,z-score,[3],0.498 (inactive)
same,z-score,[4],12.9 (active)
same,composite z-score,[5],3.43
same,z-score,[6],-0.0046 (inactive)
same,composite z-score,[7],0.0369
same,composite z-score,[8],0.317
same,composite z-score,[9],0.618
same,composite z-score,[10],0.0427
same,composite z-score,[11],1.18
same,composite z-score,[12],0.805
same,composite z-score,[13],0.884
same,z-score,[14],-1.27 (inactive)
same,composite z-score,[15],0.939
same,composite z-score,[16],0.631
same,composite z-score,[17],-0.205
same,composite z-score,[18],0.264
same,composite z-score,[19],-0.0994
same,composite z-score,[20],0.814
COCCOC(=O)N1C(=O)[C@@]2(c3cc(C#CC4(O)CCCCCC4)ccc31)[C@H](c1ccc(OCCO)cc1)N1[C@H](c3ccccc3)[C@H](c3ccccc3)OC(=O)[C@H]1[C@@H]2C(N)=O,composite z-score,[1],1.53
same,z-score,[2],1.29 (inactive)
same,z-score,[3],0.926 (inactive)
same,z-score,[4],4.69 (inactive)
same,composite z-score,[5],1.67
same,z-score,[6],0.257 (inactive)
same,composite z-score,[7],0.0494
same,composite z-score,[8],1.52
same,composite z-score,[9],1.06
same,composite z-score,[10],-0.013
same,composite z-score,[11],1.37
same,composite z-score,[12],0.0809
same,composite z-score,[13],0.0419
same,z-score,[14],-1.47 (inactive)
same,composite z-score,[15],1.14
same,composite z-score,[16],1.31
same,composite z-score,[17],0.883
same,composite z-score,[18],1.22
same,composite z-score,[19],0.617
same,composite z-score,[20],1
CO[C@H]1O[C@H](CO)[C@@H](OC(=O)Nc2ccc(C(F)(F)F)cc2)[C@H](OC(=O)Nc2ccccc2-c2ccccc2)[C@@H]1OC(=O)Nc1ccccc1-c1ccccc1,composite z-score,[1],1.54
same,z-score,[2],0.94 (inactive)
same,z-score,[3],1.25 (inactive)
same,z-score,[4],4.92 (inactive)
same,composite z-score,[5],2.4
same,z-score,[6],0.193 (inactive)
same,composite z-score,[7],0.33
same,composite z-score,[8],1.32
same,composite z-score,[9],1.02
same,composite z-score,[10],0.0752
same,composite z-score,[11],1.46
same,composite z-score,[12],1.07
same,composite z-score,[13],0.61
same,z-score,[14],-0.0628 (inactive)
same,composite z-score,[15],1.04
same,composite z-score,[16],1.29
same,composite z-score,[17],0.35
same,composite z-score,[18],1.37
same,composite z-score,[19],0.507
same,composite z-score,[20],0.0026
C[C@H]1NC(=O)C([C@@H](C)OCc2ccccc2)NC(=O)[C@@]23C(=O)N[C@@H](Cc4ccccc4)C2[C@H](C)[C@@]2(C)O[C@H]2C3/C=C/C/C=C\CNC1=O (stereo not given in full),composite z-score,[1],-0.242
same,z-score,[2],0.823 (inactive)
same,z-score,[3],-0.389 (inactive)
same,z-score,[4],1.06 (inactive)
same,composite z-score,[5],0.721
same,z-score,[6],0.147 (inactive)
same,composite z-score,[7],-0.192
same,composite z-score,[8],0.797
same,composite z-score,[9],0.0201
same,composite z-score,[10],-0.168
same,composite z-score,[11],0.0032
same,composite z-score,[12],-0.333
same,composite z-score,[13],-0.603
same,z-score,[14],0.219 (inactive)
same,composite z-score,[15],0.699
same,composite z-score,[16],-0.3
same,composite z-score,[17],0.281
same,composite z-score,[18],0.511
same,composite z-score,[19],0.722
same,composite z-score,[20],1.43
C=CCC(OC(C)=O)[C@@H]1[C@@H](N(Cc2cc3ccccc3o2)C(=O)c2ccc(-c3ccccc3)cc2)c2cc(OCCCO)ccc2N1C(=O)c1ccc2ccccc2n1 (stereo not given in full),composite z-score,[1],-0.766
same,z-score,[2],0.806 (inactive)
same,z-score,[3],0.0887 (inactive)
same,z-score,[4],1.16 (inactive)
same,composite z-score,[5],0.607
same,z-score,[6],0.859 (inactive)
same,composite z-score,[7],-0.072
same,composite z-score,[8],0.0917
same,composite z-score,[9],-0.781
same,composite z-score,[10],-0.0151
same,composite z-score,[11],-0.148
same,composite z-score,[12],0.0919
same,composite z-score,[13],0.51
same,z-score,[14],-0.0569 (inactive)
same,composite z-score,[15],-0.0302
same,composite z-score,[16],-1.24
same,composite z-score,[17],-0.0803
same,composite z-score,[18],-0.205
same,composite z-score,[19],0.157
same,composite z-score,[20],1.33
CCOC(=O)C1=CC[C@@H](c2ccccc2Cl)N(S(=O)(=O)c2ccc(C)cc2)[C@H]1c1cccc(OC)c1,composite z-score,[1],0.336
same,z-score,[2],0.318 (inactive)
same,z-score,[3],0.957 (inactive)
same,z-score,[4],2.88 (inactive)
same,composite z-score,[5],1.84
same,z-score,[6],-1.08 (inactive)
same,composite z-score,[7],-0.186
same,composite z-score,[8],-0.0339
same,composite z-score,[9],0.506
same,composite z-score,[10],-0.125
same,composite z-score,[11],0.662
same,composite z-score,[12],-0.0972
same,composite z-score,[13],-0.335
same,z-score,[14],0.751 (inactive)
same,composite z-score,[15],0.331
same,composite z-score,[16],0.269
same,composite z-score,[17],-0.055
same,composite z-score,[18],0.536
same,composite z-score,[19],-0.237
same,composite z-score,[20],0.406
C=C(COC)C(=O)CC[C@@H](OC(=O)c1cccnc1)c1cccc(OCCO)c1,composite z-score,[1],1.37
same,z-score,[2],-0.686 (inactive)
same,z-score,[3],-1.14 (inactive)
same,z-score,[4],-0.632 (inactive)
same,composite z-score,[5],1.35
same,z-score,[6],0.726 (inactive)
same,composite z-score,[7],0.0932
same,composite z-score,[8],0.873
same,composite z-score,[9],0.693
same,composite z-score,[10],-0.0922
same,composite z-score,[11],0.709
same,composite z-score,[12],0.119
same,composite z-score,[13],0.618
same,z-score,[14],3.33 (inactive)
same,composite z-score,[15],1.27
same,composite z-score,[16],-0.284
same,composite z-score,[17],-0.0749
same,composite z-score,[18],0.652
same,composite z-score,[19],0.284
same,composite z-score,[20],1.37
CC(C)C(=C=CC[C@@H](O)c1ccc(OCCO)cc1)CCO,composite z-score,[1],0.693
same,z-score,[2],-1.21 (inactive)
same,z-score,[3],-1.32 (inactive)
same,z-score,[4],-1.4 (inactive)
same,composite z-score,[5],-0.0081
same,z-score,[6],1.23 (inactive)
same,composite z-score,[7],-0.225
same,composite z-score,[8],0.96
same,composite z-score,[9],0.271
same,composite z-score,[10],-0.146
same,composite z-score,[11],0.959
same,composite z-score,[12],-0.233
same,composite z-score,[13],0.0776
same,z-score,[14],-0.35 (inactive)
same,composite z-score,[15],0.688
same,composite z-score,[16],-0.579
same,composite z-score,[17],-0.395
same,composite z-score,[18],0.196
same,composite z-score,[19],-0.117
same,composite z-score,[20],0.516
CCCCC(=C=CC[C@H](O)c1ccc(OCCO)cc1)C[C@H](O)c1ccccn1,composite z-score,[1],1.54
same,z-score,[2],0.415 (inactive)
same,z-score,[3],-1.18 (inactive)
same,z-score,[4],-0.539 (inactive)
same,composite z-score,[5],1.72
same,z-score,[6],0.493 (inactive)
same,composite z-score,[7],-0.0094
same,composite z-score,[8],0.266
same,composite z-score,[9],0.419
same,composite z-score,[10],0.165
same,composite z-score,[11],0.856
same,composite z-score,[12],-0.0313
same,composite z-score,[13],-0.112
same,z-score,[14],0.107 (inactive)
same,composite z-score,[15],1.35
same,composite z-score,[16],0.583
same,composite z-score,[17],-0.229
same,composite z-score,[18],0.416
same,composite z-score,[19],0.215
same,composite z-score,[20],0.669
